Results as given in PubChem BioAssay (Tox21).
“And” between values parts separate entries of the source, which are not always exact repeats. Identical values can stand only once. Records with an inconclusive call do not appear. Entries that show only a call come without a potency. More than one record can exist for a structure, and the calls need not agree. The source made the active and inactive calls. Unless noted, calls follow the shape of the full dose curve.

How the values were obtained:
[1] = Nuclear factor erythroid 2-related factor 2/antioxidant responsive element (Nrf2/ARE) small molecule agonists: qHTS cell viability counter screen in human keratinocytes (AID 1919968; active = well fitted curve in the direction sought with a large enough effect in the repeat runs; an effect the other way counts as inactive or inconclusive; also: nearly all actives have a fitted effect of over 55% in size; also: potency is read from the fitted curve at half-maximal effect)
How it was run: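 Cytotoxicity was multiplexed with the Nrf2/ARE luciferase assay in the same wells. Stably transfected HaCaT keratinocytes were treated with test compounds for 23 h at 37 C. Cell viability was then measured by CellTiter-Fluor fluorescence.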

[2] = Nuclear factor erythroid 2-related factor 2/antioxidant responsive element (Nrf2/ARE) small molecule agonists: luciferase reporter gene qHTS assay in human keratinocytes (AID 1919969); also: nearly all actives have a fitted effect of over 35% in size; also: potency is read from the fitted curve at half-maximal effect
[3] = molecular target: Gonadotropin-releasing hormone receptor (Homo sapiens) (UniProt P30968); test: Human gonadotropin-releasing hormone receptor (GnRHR) small molecule agonists, calcium flux assay in GnRHR-HEK293 cells (AID 1920063); also: nearly all actives have a fitted effect of over 35% in size; also: potency is read from the fitted curve at half-maximal effect
Chain of Gonadotropin-releasing hormone receptor (Homo sapiens) (P30968 whole entry, looked up): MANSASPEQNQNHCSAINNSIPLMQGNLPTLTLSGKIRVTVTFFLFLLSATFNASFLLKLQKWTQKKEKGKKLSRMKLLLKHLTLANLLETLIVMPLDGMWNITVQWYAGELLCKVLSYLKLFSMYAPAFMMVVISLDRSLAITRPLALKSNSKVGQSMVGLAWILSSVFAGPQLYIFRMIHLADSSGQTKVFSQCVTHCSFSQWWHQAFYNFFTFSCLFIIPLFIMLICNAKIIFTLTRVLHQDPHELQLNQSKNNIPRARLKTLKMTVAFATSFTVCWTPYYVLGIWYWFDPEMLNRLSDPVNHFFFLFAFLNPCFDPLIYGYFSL
How it was run: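 Agonist activity was measured as intracellular calcium flux in HEK293 cells engineered to stably express human GnRHR. After dye loading for 1 hour at 37 C, compounds in DMSO were added and fluorescence was followed for 3 minutes.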

[4] = molecular target: KiSS-1 receptor (Homo sapiens) (UniProt Q969F8); test: Human kisspeptin (KISS1R) small molecule agonists, calcium flux assay in KISS1R-HEK293 cells (AID 1920064; active = well fitted curve in the direction sought with a large enough effect in the repeat runs; an effect the other way counts as inactive or inconclusive)
Chain of KiSS-1 receptor (Homo sapiens) (Q969F8 whole entry, looked up): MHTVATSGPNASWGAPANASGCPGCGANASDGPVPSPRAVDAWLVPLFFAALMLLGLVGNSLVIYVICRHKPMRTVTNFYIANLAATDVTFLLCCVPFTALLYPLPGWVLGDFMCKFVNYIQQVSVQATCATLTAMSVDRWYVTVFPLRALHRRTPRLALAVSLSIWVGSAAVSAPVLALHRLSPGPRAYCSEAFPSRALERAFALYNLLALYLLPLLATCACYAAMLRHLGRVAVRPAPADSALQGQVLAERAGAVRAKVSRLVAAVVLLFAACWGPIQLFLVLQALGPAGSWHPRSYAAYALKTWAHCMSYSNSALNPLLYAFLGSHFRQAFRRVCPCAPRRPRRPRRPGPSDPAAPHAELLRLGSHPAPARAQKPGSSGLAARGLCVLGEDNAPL
How it was run: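 Agonist activity is monitored as intracellular calcium rise in engineered HEK293 cells carrying human KISS1R. Cells are dye-loaded for 1 h at 37 C before compound addition, and fluorescence is recorded for 3 min.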

[5] = G protein-coupled receptor (GPCR) small molecule agonists, calcium flux assay: HEK293 wild type cell line counter screen (AID 1920065)
How it was run: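 Seed cells, incubate 18 h (37 C, 5% CO2); add calcium dye, 1 h at 37 C; pin-transfer compounds, ATP control or DMSO; read fluorescence 480/540 nm each second for 3 min.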

[6] = p53 small molecule agonists, cell-based qHTS assay with human liver microsomes (AID 1963577);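 also: p53 response element beta-lactamase reporter cells with liver microsomes plus NADPH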
How it was run: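 In this qHTS, p53 response-element beta-lactamase cells receive test compound together with a microsome/NADPH activating system (0.5 mg/mL final each) and are incubated 16 h at 37 C before LiveBLAzer fluorescence detection.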

[7] = p53 small molecule agonists, cell-based qHTS assay with human liver microsomes: qHTS cell viability counter screen (AID 1963579); also: nearly all actives have a fitted effect of over 45% in size
How it was run: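 Metabolically activated exposure: compounds, human liver microsomes and NADPH (0.5 mg/mL final apiece) were added to p53RE-bla cells seeded 5 h earlier, left 16 h at 37 C, and then assessed for viability by CellTiter-Glo luminescence.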

[8] = p53 small molecule agonists, cell-based qHTS assay with rat liver microsomes: qHTS cell viability counter screen (AID 1963580); also: nearly all actives have a fitted effect of over 45% in size
How it was run: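 Counter screen for cytotoxicity under metabolic activation: rat liver microsomes and NADPH, 0.5 mg/mL final each, added with compounds to p53RE-bla HCT-116 cells; 16 h at 37 C, then ATP luminescence read.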

[9] = p53 small molecule agonists, cell-based qHTS assay: qHTS cell viability counter screen (AID 1963581); also: nearly all actives have a fitted effect of over 45% in size
How it was run: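 Viability was counter-screened in parallel with the p53 agonist reporter by measuring intracellular ATP luminescence in the same HCT-116 p53RE-bla wells after 16 h compound treatment at 37 C.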

[10] = p53 small molecule agonists, cell-based qHTS assay (AID 1963582; active = well fitted activation curve with a large enough effect in the signal ratio in the repeat runs, not every such curve was filed as active; the % refers to the signal ratio)
How it was run: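 Cells carrying a p53-responsive bla reporter are treated with test compounds for 16 h at 37 C; beta-lactamase activity is then detected with LiveBLAzer B/G FRET substrate after 2 h at room temperature.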

[11] = molecular target: 5-hydroxytryptamine receptor 2A (Homo sapiens) (UniProt P28223); test: 5-hydroxytryptamine receptor 2A (HTR2A) small molecule agonists, cell-based qHTS assay (AID 1963587); also: nearly all actives have a fitted effect of over 30% in size; also: potency is read from the fitted curve at half-maximal effect
Chain of 5-hydroxytryptamine receptor 2A (Homo sapiens) (P28223 whole entry, looked up): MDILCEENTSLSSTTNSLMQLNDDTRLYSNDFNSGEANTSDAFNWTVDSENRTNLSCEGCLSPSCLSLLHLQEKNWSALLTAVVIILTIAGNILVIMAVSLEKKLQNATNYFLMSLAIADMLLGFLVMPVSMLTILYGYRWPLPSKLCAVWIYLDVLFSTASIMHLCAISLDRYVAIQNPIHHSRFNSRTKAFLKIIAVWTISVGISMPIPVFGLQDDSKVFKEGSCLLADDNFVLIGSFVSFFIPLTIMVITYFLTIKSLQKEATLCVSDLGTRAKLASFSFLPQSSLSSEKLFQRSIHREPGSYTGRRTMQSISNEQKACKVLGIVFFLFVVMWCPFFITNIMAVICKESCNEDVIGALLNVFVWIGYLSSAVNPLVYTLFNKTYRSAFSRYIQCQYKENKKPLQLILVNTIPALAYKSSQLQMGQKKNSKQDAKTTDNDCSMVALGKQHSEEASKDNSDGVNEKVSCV
How it was run: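 HTR2A-CHO cells, plated 18 h at 37 C/5% CO2, dye-loaded 1 h at 37 C; compounds in DMSO added by pin tool (agonist mode). Intracellular calcium flux read as kinetic fluorescence on FDSS over 2 min at 1 s intervals.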

[12] = molecular target: Muscarinic acetylcholine receptor M1 (Homo sapiens) (UniProt P11229); test: Cholinergic receptor muscarinic 1 (CHRM1) small molecule antagonists, cell-based qHTS assay (AID 1963588); also: nearly all actives have a fitted effect of over 40% in size; also: potency is read from the fitted curve at half-maximal effect
Chain of Muscarinic acetylcholine receptor M1 (Homo sapiens) (P11229 whole entry, looked up): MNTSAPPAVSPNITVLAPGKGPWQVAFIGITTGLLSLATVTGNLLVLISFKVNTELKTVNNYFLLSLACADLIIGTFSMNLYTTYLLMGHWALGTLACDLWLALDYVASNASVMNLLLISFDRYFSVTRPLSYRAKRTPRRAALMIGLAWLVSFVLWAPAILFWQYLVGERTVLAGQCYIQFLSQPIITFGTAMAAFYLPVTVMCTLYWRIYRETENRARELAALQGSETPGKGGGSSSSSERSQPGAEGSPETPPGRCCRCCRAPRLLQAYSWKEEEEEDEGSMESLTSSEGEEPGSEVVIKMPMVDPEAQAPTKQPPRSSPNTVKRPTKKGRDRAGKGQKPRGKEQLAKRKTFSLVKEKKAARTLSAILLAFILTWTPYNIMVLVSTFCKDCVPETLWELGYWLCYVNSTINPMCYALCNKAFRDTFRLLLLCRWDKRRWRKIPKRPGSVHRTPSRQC
How it was run: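 Compounds were tested at 15 concentrations in three independent runs. Dye-loaded CHRM1-CHO cells were exposed 5 min at room temperature before stimulation by acetylcholine added at 50nM. Intracellular calcium was read kinetically on FDSS for 3 min.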

[13] = molecular target: Muscarinic acetylcholine receptor M1 (Homo sapiens) (UniProt P11229); test: Cholinergic receptor muscarinic 1 (CHRM1) small molecule agonists, cell-based qHTS assay (AID 1963589); also: nearly all actives have a fitted effect of over 35% in size
How it was run: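 Cells were plated and incubated 18 h at 37 C/5% CO2, loaded with calcium dye for 1 h at 37 C, then treated with compounds in DMSO. Fluorescence was recorded kinetically at 1 sec intervals.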

[14] = cAMP Responsive Elements (CRE) small molecule agonists, cell-based qHTS assay (AID 1963590)
How it was run: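 Cells carrying a CRE-driven beta-lactamase reporter (HEK 293T) are seeded, incubated overnight (18 h), and treated with test compounds for 3 h at 37 C; reporter activity is then detected with a FRET substrate after 2 h at room temperature.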

[15] = cAMP Responsive Elements (CRE) small molecule antagonists, cell-based qHTS assay (AID 1963591; active = well fitted inhibition curve with a large enough effect in the signal ratio in the repeat runs, not every such curve was filed as active; the % refers to the signal ratio)
How it was run: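 Cells (CRE-bla HEK 293T, DMEM with 10% dialyzed FBS and 25 mM HEPES) are seeded and incubated 18 h. Compounds are added with NKH477 agonist at 0.25 uM final for 3 h, then FRET substrate for 2 h.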

[16] = molecular target: Beta-2 adrenergic receptor (Homo sapiens) (UniProt P07550); test: Adrenergic beta2 receptor (ADRB2) small molecule antagonists, cell-based qHTS assay (AID 1963592); also: series mostly up to about 92 µM; nearly all actives have a fitted effect of over 50% in size
Chain of Beta-2 adrenergic receptor (Homo sapiens) (P07550 whole entry, looked up): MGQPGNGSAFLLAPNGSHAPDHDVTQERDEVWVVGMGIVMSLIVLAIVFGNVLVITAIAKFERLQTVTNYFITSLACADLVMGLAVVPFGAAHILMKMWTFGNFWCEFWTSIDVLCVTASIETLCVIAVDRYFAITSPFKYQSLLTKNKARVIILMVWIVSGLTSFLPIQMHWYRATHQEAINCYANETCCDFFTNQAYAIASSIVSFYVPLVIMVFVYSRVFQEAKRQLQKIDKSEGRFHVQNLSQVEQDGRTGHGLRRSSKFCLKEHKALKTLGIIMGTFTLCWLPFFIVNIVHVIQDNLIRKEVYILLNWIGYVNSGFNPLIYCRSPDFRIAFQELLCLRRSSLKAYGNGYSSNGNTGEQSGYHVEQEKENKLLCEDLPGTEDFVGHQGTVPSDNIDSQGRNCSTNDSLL
How it was run: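 Assay format: CHO-ADRB2 cells, 18-20hr seeding at 37C/5% CO2, then compound plus 1nM isoproterenol agonist mix for 0.5hr RT. Homogeneous time-resolved fluorescence cAMP detection after 1hr, expressed as 665/615 nm ratio.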

[17] = molecular target: D(2) dopamine receptor (Homo sapiens) (UniProt P14416); test: Dopamine D2 receptor (DRD2) small molecule agonists, cell-based qHTS assay (AID 1963594); also: nearly all actives have a fitted effect of over 35% in size
Chain of D(2) dopamine receptor (Homo sapiens) (P14416 whole entry, looked up): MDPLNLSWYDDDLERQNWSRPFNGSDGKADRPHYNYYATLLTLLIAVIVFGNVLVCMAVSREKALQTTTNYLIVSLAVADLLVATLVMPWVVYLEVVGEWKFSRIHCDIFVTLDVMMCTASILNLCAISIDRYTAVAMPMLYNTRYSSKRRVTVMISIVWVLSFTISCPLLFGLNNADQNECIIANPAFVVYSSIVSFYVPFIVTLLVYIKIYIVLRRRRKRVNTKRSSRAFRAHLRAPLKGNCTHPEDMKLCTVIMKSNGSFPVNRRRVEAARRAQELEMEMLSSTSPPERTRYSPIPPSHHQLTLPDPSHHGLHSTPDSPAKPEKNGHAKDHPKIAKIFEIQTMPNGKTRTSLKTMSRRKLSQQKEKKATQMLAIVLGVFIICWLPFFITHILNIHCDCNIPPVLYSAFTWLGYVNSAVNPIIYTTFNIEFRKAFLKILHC
How it was run: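 HEK293 cells stably expressing DRD2 were cultured 24 h at 37 C, then given Ro20-1724 (0.1 mM final) and compounds for 10 min at room temperature. NKH477 (200nM) was then added for 30 min. cAMP was read by HTRF.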

[18] = molecular target: D(2) dopamine receptor (Homo sapiens) (UniProt P14416); test: Dopamine D2 receptor (DRD2) small molecule antagonists, cell-based qHTS assay (AID 1963595; active = well fitted inhibition curve with a large enough effect in the signal ratio in the repeat runs, with a control signal flat; the % refers to the signal ratio)
How it was run: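 Antagonist mode in DRD2-HEK293 cells: after compound addition with 0.1 mM Ro20-1724, cells received quinpirole (12 nM) and NKH477 (200 nM) for 30 min at room temperature; HTRF cAMP read after 1 h detection.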

[19] = molecular target: 5-hydroxytryptamine receptor 2A (Homo sapiens) (UniProt P28223); test: 5-hydroxytryptamine receptor 2A (HTR2A) small molecule antagonists, cell-based qHTS assay (AID 1963586); also: nearly all actives have a fitted effect of over 45% in size
How it was run: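 CHO cells stably expressing human HTR2A were plated for 18 h at 37 C, then loaded with calcium dye for 1 h. Compounds were preincubated 5 min at room temperature before DOI (4 nM solution) was added. Kinetic fluorescence was read for 3 min.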

[20] = molecular target: Beta-2 adrenergic receptor (Homo sapiens) (UniProt P07550); test: Adrenergic beta2 receptor (ADRB2) small molecule agonists, cell-based qHTS assay (AID 1963593); also: potency is read from the fitted curve at half-maximal effect;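 as to activation: CHO cells stably overexpressing human ADRB2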
How it was run: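 CHO cells stably over-expressing ADRB2 were plated overnight at 37C, then dosed with compounds plus a stimulation mix containing 100uM IBMX and 25uM Ro-20-1724 for 0.5hr at room temperature. cAMP was measured by HTRF competition, 1hr.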

SMILES | Potency [1] | Potency [2] | Potency [3] | Potency [4] | Potency [5] | Potency [6] | Potency [7] | Potency [8] | Potency [9] | Potency [10] | Potency [11] | Potency [12] | Potency [13] | Potency [14] | Potency [15] | Potency [16] | Potency [17] | Potency [18] | Potency [19] | Potency [20]
CCCCCCCCCCCCCCCCCC(=O)OCC(CC)CCCC (stereo unspecified) | inactive | inactive | inactive | inactive | inactive | inactive | inactive | inactive | inactive | inactive | inactive | inactive | inactive | inactive | inactive | inactive | inactive | inactive | – | –
NS(=O)(=O)c1ccccc1Cl | inactive | inactive | inactive | inactive | inactive | inactive | inactive | inactive | inactive | inactive | inactive | inactive | inactive | – | inactive | inactive | inactive | inactive | inactive | inactive
C=COCCCC | inactive | inactive | inactive | inactive | inactive | inactive | inactive | inactive | inactive | inactive | inactive | inactive | inactive | – | inactive | inactive | inactive | inactive | – | inactive
CCCCCCCCOCCC#N | inactive | inactive | inactive | inactive | inactive | inactive | inactive | inactive | – | inactive | inactive | inactive | inactive | inactive | inactive | inactive | inactive | inactive | inactive | inactive
Cc1cc(C)cc(O)c1 | inactive | inactive | inactive | inactive | inactive | inactive | inactive | inactive | inactive | – | inactive | inactive | inactive | inactive | inactive | inactive | inactive | inactive | inactive | inactive
CC(C)C(=O)OCCOc1ccccc1 | inactive | inactive | inactive | inactive | inactive | inactive | – | inactive | inactive | inactive | inactive | inactive | inactive | inactive | inactive | inactive | inactive | inactive | inactive | inactive
CC(C)C(=O)O | inactive | inactive | inactive | inactive | inactive | inactive | inactive | inactive | – | inactive | inactive | inactive | inactive | inactive | inactive | inactive | inactive | inactive | inactive | inactive
COC(=O)C1=C(C)NC(C)=C(C(=O)OCC(C)C)C1c1ccccc1[N+](=O)[O-] (stereo unspecified) | inactive | 24.3 µM (active) and inactive | inactive | inactive | inactive | inactive | inactive | inactive | inactive | inactive | – | – | – | – | inactive | inactive | inactive | – | – | 11.9 µM (active)
CCCCCCCCOC(=O)CCCCCCCCC(=O)OCCCCCCCC | inactive | inactive | inactive | inactive | inactive | inactive | inactive | inactive | inactive | – | inactive | inactive | inactive | inactive | inactive | inactive | inactive | inactive | inactive | inactive
COc1ccc(C#N)cc1 | inactive | inactive | inactive | inactive | inactive | inactive | inactive | inactive | – | inactive | inactive | inactive | inactive | inactive | – | inactive | inactive | – | – | inactive
CCC(CO)CO | inactive | inactive | inactive | inactive | inactive | inactive | inactive | inactive | inactive | inactive | inactive | inactive | inactive | inactive | inactive | inactive | inactive | inactive | inactive | –
CC/C=C/CCO | inactive | inactive | inactive | inactive | inactive | inactive | inactive | – | inactive | inactive | – | inactive | inactive | inactive | inactive | inactive | inactive | inactive | inactive | inactive
CN(C)c1ccc(C(=N)c2ccc(N(C)C)cc2)cc1 | 24 µM (active) and 23.4 µM (active) | 60.4 µM (active) and 52.4 µM (active) | 29.7 µM (active) | inactive | inactive | inactive | inactive | inactive | inactive | – | inactive | – | inactive | – | inactive | inactive | inactive | inactive | inactive | inactive
CCCCN=C(N)N=C(N)N | inactive | inactive | inactive | inactive | inactive | inactive | inactive | – | inactive | inactive | inactive | inactive | inactive | inactive | inactive | inactive | – | inactive | inactive | –
CCN1CCCC(OC(=O)C(c2ccccc2)c2ccccc2)C1 (stereo unspecified) | inactive | inactive | inactive | inactive | inactive | inactive | inactive | inactive | inactive | inactive | 0.0756 µM (active) | 4.1 µM (active) | inactive | – | inactive | inactive | – | – | – | –
